mIDH1 inhibitor = inhibitors of human mutant IDH1 R132H. O75874. IDH1-R132H enzyme, NADPH consumption, diaphorase/resazurin fluorescence. Potency, µM (titrated, usually from 76.6 µM), for the others: at the highest dose activity change, negative = inhibition, most hits filed as inhibitors. 0.093% of 390,000 active. AID 602179; also: potency is read from the fitted curve at half-maximal effect; % is scaled to controls: 0 for no effect and ±100 for the full control effect; nearly all actives have a fitted effect of over 65% in size
Target sequence (O75874 whole entry R132H, stated change not applied): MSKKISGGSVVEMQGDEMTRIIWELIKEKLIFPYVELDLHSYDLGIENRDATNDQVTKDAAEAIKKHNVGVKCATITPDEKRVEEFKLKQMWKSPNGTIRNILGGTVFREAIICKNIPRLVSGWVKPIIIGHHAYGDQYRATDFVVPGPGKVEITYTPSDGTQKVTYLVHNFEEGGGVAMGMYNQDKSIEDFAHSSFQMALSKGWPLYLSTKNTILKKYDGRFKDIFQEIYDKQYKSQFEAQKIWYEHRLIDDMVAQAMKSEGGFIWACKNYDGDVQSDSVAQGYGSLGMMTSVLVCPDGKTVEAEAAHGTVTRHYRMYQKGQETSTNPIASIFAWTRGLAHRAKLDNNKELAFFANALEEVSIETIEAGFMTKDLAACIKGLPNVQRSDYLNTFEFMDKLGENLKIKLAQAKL
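IDH1-R132H (0.5 ug/mL dispensed) in pH 7.5 Tris buffer was preincubated 30 min with compound, then given a substrate mix of 0.016 mM NADPH and 2 mM alpha-KG for 80 min at room temperature; remaining NADPH was read by diaphorase/resazurin fluorescence.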
ALOX12 inh = blocks human arachidonate 12S-lipoxygenase; P18054; purified 12hLO, xylenol orange hydroperoxide absorbance; Potency, µM (series often up to 108 µM), inactives show at the highest dose activity change, negative = inhibition, actives largely listed as inhibitors; 1.1% of 580,000 active; AID 1671190; also: potency is read from the fitted curve at half-maximal effect; % is scaled to controls: 0 for no effect and ±100 for the full control effect
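Hydroperoxide product was detected by ferrous iron/xylenol orange as the 573 to 405 nm absorbance ratio. Arachidonic acid at 40 uM (final) was turned over for 30 min at room temperature by 150 nM human 12hLO, pH 7.0 Hepes buffer, after 15 min compound preincubation.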
Nrf2 activator = Nrf2 pathway activation. AREc32 ARE-luciferase reporter (MCF7-derived line), luminescence, 24 h. Potency, µM (doses to about 46.1 µM), for the others: at the top dose activation, actives largely listed as activators. 0.31% of 410,000 active. AID 624171; also: potency is read from the fitted curve at half-maximal effect; % of control where 0% means no effect; nearly all actives have a fitted effect of over 65% in size
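Luciferase luminescence (Steady-Glo, 30 min at room temperature) served as the read-out of ARE activation in AREc32 cells treated with compounds for 24 hr at 37 deg C.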
Nrf2 inh = inhibitors of Nrf2 signaling | A549 ARE-Fluc reporter, luciferase luminescence, 18-24 h | Potency, µM (top dose mostly 46 µM), inactives show top-dose activity change, negative = inhibition, usual class: inhibitors | 2.1% of 360,000 active; also: potency is read from the fitted curve at half-maximal effect; % is scaled to controls: 0 for no effect and ±100 for the full control effect; nearly all actives have a fitted effect of over 60% in size
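Cells were seeded and rested 2 h, then exposed to compounds for 18-24 h. CellTiter-Fluor was read first as a viability measure. BugLite was added 15 min before the final luminescent read of ARE-luciferase activity in A549 cells.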
A549 viability = kills or reduces viability of A549 cells in Nrf2 counter-screen; A549 ARE-Fluc cells, CellTiter-Fluor viability, 18-24 h; Potency, µM (highest dose often 46 µM), inactives show at the top dose activity change, negative = cytotoxicity, most hits filed as inhibitors; 0.16% of 390,000 active; AID 504648; also: potency is read from the fitted curve at half-maximal effect; % is scaled to controls: 0 for no effect and ±100 for the full control effect
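A549 ARE_Fluc cells in 5% FBS OPTI-MEM were exposed to compounds in concentration-response for 18-24 h at 37 deg C. Viability was read by CellTiter-Fluor fluorescence (Ex 405/Em 525) after 30 min, before the luciferase read.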
LDHA block = LDHA (human) enzyme inhibition; P00338; purified LDHA, NADH/diaphorase-resazurin fluorescence; active compounds read low; activity change, % (values are at about 110 or 230 µM); 0.15% of 480,000 active; AID 1347041; in the data active = activity change below about -30%; inconclusive = mostly about -25% to -30%;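 also: plate controls were DMSO wells for no effect and wells without enzyme for full effect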
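Human LDH5 at 2 nM final in Tris HCl pH 7.4 with 0.06 mM NADH and 0.2 mM pyruvate, reacted 5 minutes at room temperature. Remaining NADH coupled via diaphorase/resazurin; resorufin fluorescence read at 0 and 20 minutes, normalized to enzyme-free and DMSO wells.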
* = called active by the depositor; i = inactive; ? = inconclusive; nt = no result shown; ! = a repeat was not active. Compounds with a hit are over-represented: about 2.7% of the library has one in this group of screens. Unless noted, calls follow the shape of the dose curve; as a rule, active = well fitted curve in the direction sought with a large enough effect; inconclusive = small, poorly fitted or top-dose-only effect, or another doubt; inactive = no such curve, though single readings can be large; an effect the other way counts as inactive or inconclusive.

SMILES	mIDH1 inhibitor	ALOX12 inh	Nrf2 activator	Nrf2 inh	A549 viability	LDHA block
Cn1c(NC(=O)c2ccccc2NC(=O)C(C)(C)C)nc2ccccc21	14%	42%	-4%	16µM*	1%	4
COC(=O)c1ccc2nc(-c3ccc(Cl)cc3)c(Cc3ccc(OC)cc3C)n2c1	nt	?	20%	nt	nt	1
Nc1nc(O)c(N=Nc2ccc(S(N)(=O)=O)cc2)c(=O)[nH]1	3%	0%	-1%	3%	-16%	4
COc1ccc(NC(=O)Nc2ccc(F)cc2F)cc1	-16%	0%	3%	?	7%	-6
COc1cc(/C=C/C(=O)c2ccc3c(c2)OCCO3)cc(Br)c1OCC(=O)N(C)C	-2%	-10%	?	21µM*	?	-4
Cc1nn(C)c2c1c(-c1ccccc1)cc(=O)n2CC(=O)NC(C)c1ccccc1 (centres undefined)	7%	45µM*	1%	?	1%	2
Cc1ccc(C)c(NS(=O)(=O)c2cc(C(=O)NCCC3=CCCCC3)ccc2C)c1	17%	-25%	0%	21µM*	?	4
COc1cc(/C=N\NC(=O)c2cccnc2)ccc1OC(=O)c1ccccc1Cl	9%	1%	3%	15µM*	-5%	-2
Cc1ccc(C)c(NC(=S)N/N=C2/CCCCc3ccccc32)c1	-1%	50µM*	0%	-2%	17%	-1
O=C(Nc1cccc(S(=O)(=O)c2cccc(NC(=O)C3CC3)c2)c1)C1CC1	0%	7%	0%	8.2µM*	-7%	-4
CCOC(=O)/C(C#N)=C1\SCC(C#N)S1 (centres undefined)	nt	-44%	nt	nt	nt	-5
O=C(Nc1ccc(Cl)c(Cl)c1)c1cccc(S(=O)(=O)NCc2cccnc2)c1	-8%	-12%	5%	15µM*	-23%	-8
COc1ccc(NC(=O)CN(C)C(=O)CCc2ccccc2)cc1	13%	-17%	0%	-5%	-5%	1
Oc1c(Br)cc(/C=N/n2c(-c3ccccc3)n[nH]c2=S)cc1Br	13%	22µM*	-1%	-10%	-15%	-9
COc1cc2c(cc1OC)CN(c1ccc3ccccc3n1)CC2	-10%	?	2%	-23%	2%	-7
CC(C)(C)c1nnc(Nc2cc(Cl)ccc2Cl)[nH]c1=O	nt	1%	nt	nt	nt	-13
COc1ccc(OC)c(NC(=O)Cn2c(=O)cc(C)c3c(C)nn(-c4cccc(Cl)c4C)c32)c1	-16%	?	-1%	21µM*	?	-2
CN(C)S(=O)(=O)Oc1ccc(C(=O)Nc2cccc(C(F)(F)F)c2)cc1	-1%	-15%	0%	23µM*	?	2
C=CCN1CCN(Cc2ccco2)CC1	nt	34%	nt	nt	nt	1
CCOc1ccc(NC(=S)NC(=O)/C=C/c2ccc(C)cc2)c([N+](=O)[O-])c1	2%	3%	2%	?	-19%	-6
CC(C)c1noc(C(C)Sc2nc(-c3ccco3)nc3ccccc23)n1 (centres undefined)	nt	?	nt	nt	nt	2
O=c1oc2cc(O)ccc2s1	32%	12%	?	13µM*	2%	-9
Cc1ccc(C)c(OCc2ccc(-c3nc(C#N)c(N4CCC(C(N)=O)CC4)o3)o2)c1	nt	?	nt	nt	nt	-2
O=C(CCc1ccncc1)NC1CCCc2c1cnn2-c1ccc(F)cc1F (centres undefined)	-8%	5%	-1%	8.2µM*	-10%	-2
Cc1cc(C(=O)NC2CCCN(Cc3ccc(Cl)cc3)C2)c(C)o1 (centres undefined)	2%	16µM*	-1%	2%	-2%	-3
SMILES	mIDH1 inhibitor	ALOX12 inh	Nrf2 activator	Nrf2 inh	A549 viability	LDHA block
Cc1ccc(NC(=O)c2cc(S(=O)(=O)N3CCOCC3)cs2)cc1	0%	-4%	-1%	-19%	2%	-7
O=C(C1CCN(S(=O)(=O)c2ccc(Br)s2)CC1)N1CCN(c2cccc(Cl)c2)CC1	-4%	-24%	0%	?	-6%	4
CCOc1cc(-c2noc(N)c2C#N)cc(OCC)c1OCC	-6%	-19%	?	-9%	-4%	1
CN(CCCNC(=O)c1nc2ccccc2c(=O)[nH]1)C(=O)c1ccc(-c2ccccc2)cc1	nt	27%	nt	nt	nt	1
COc1ccc(C(=O)Nc2ccc3nc(N4CCCC4)sc3c2)cc1OC	nt	-26%	nt	nt	nt	7
Cc1ccc(NC(=O)CSc2ncc3c(n2)-c2ccc(Cl)cc2N(C)S3(=O)=O)cc1F	-7%	-26%	1%	?	-2%	1
Clc1ccc(N2CCN(Cc3ccco3)CC2)cc1	0%	0.63µM*	0%	6%	2%	-16
COc1ccc(-c2nc(-c3ccc(NC(=O)c4ccncc4)cc3)no2)cc1OC	-5%	nt	0%	13µM*	0%	1
Clc1cccc(N/N=C(/c2ccccc2)c2ccncc2)c1	nt	40µM*	nt	nt	nt	-5
O=C(CN1c2ccccc2Sc2ccccc21)NNC(=O)Nc1ccc(Cl)cc1	-6%	0%	8%	18µM*	?	-6
CCN(CC)C(=O)[C@H]1C[C@H](CC(=O)NCc2ccco2)C(=O)N2CCc3c([nH]c4cc(-c5ccco5)ccc34)[C@]12C	0%	?	25%	?	-8%	-19
COc1cc(/C=C/C(=O)OCCOc2ccc(Br)cc2)ccc1O	nt	?	nt	nt	nt	-13
COc1ccccc1/C=C/C=N/n1c(-c2cc(-c3ccccc3)n[nH]2)n[nH]c1=S	-3%	10µM*	3%	-22%	2%	-4
O=C1/C(=C/c2cccs2)COc2ccccc21	4%	-19%	?	34%	0%	-3
Cc1cc(-c2nc3cccnc3s2)ccc1NS(=O)(=O)c1ccc2c(c1)OCCO2	-5%	28%	13%	?	6%	-14
Cc1cccc(N/N=C/c2ccc(C#N)cc2)c1	nt	18µM*	nt	nt	nt	5
O=C(c1ccc(S(=O)(=O)Nc2ccccc2)cc1)N1CCCC(C(F)(F)F)C1 (centres undefined)	-6%	i	0%	26µM*	?	1
Clc1ccc(C2Cn3nnc(-c4noc(COc5ccccc5)n4)c3CO2)cc1 (centres undefined)	nt	64%	nt	nt	nt	nt
COc1cccc(N2CCN(C(=O)C3CCC(CNS(=O)(=O)c4ccc(Br)s4)CC3)CC2)c1 (centres undefined)	-9%	-26%	0%	16µM*	-20%	-14
O=c1oc(-c2ccncc2)cc2ccccc12	nt	?	nt	nt	nt	6
CCn1cc2nc(SCc3ccc(C)cc3)n(CCc3ccccc3)c(=O)c2n1	12%	-18%	-1%	21µM*	?	0
CCOC(=O)C(=NC1CCS(=O)(=O)C1)NNc1ccccc1Cl (centres undefined)	-4%	13µM*	0%	9%	-1%	0
Clc1cccc(Cc2c(-c3ccccc3)nc3c4ccccc4ccn23)c1	nt	2%	5µM*	nt	nt	-9
O=C(c1ccccc1)c1ccc2nc(-c3ccc(NC(=O)c4ccccc4F)cc3)[nH]c2c1	3%	0%	0%	10µM*	?	0

Screening results: PubChem, National Center for Advancing Translational Sciences (NCATS)
